Results filed as inconclusive are left out. Unmarked numbers belong to inactive results. Activity calls are given as the source filed them. Calls follow the shape of the full dose curve.
These compounds were tested against Vitamin D3 receptor (Homo sapiens) (UniProt P11473) (assay: qHTS assay for small molecule antagonists of vitamin D receptor signaling (AID 588541;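 also: receptor activated by calcitriol during compound treatment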)). Conditions: HEK293T VDR-UAS-bla, beta-lactamase ratio, antagonist mode; series mostly up to 76.7 µM; activity change, negative = inhibition: at the top concentration.
From the text: NIH Chemical Genomics Center [NCGC]
U.S. Environmental Protection Agency [EPA]
National Institutes of Environmental Health Sciences [NIEHS]
National Toxicology Program [NTP]
The Vitamin D receptor (VDR) is a member of nuclear hormone receptor superfamily and it plays a critical role in calcium homeostasis and bone metabolism. It plays a role in inducing cell differentiation, inhibiting cell growth and in thrombogenicity. So, VDR that mediates these effects represents a pharmacological target in prevention and treatment of hyperproliferative malignancies, such as cancer and psoriasis, cardiovascular, immunological, inflammatory and renal diseases etc.
NCGC Assay Protocol Summary
Using a beta-lactamase reporter-gene under control of Vitamin D receptor (VDR) response element, a cell-based assay [GeneBLAzer (VDR -UAS-bla assay developed by Invitrogen] was used to measure VDR ligands signaling. GeneBLAzer VDR -UAS-bla HEK293T cells were used with assay medium containing 2% charcoal-stripped FBS. The assay was performed in clear bottom black Greiner 1536-well plates. Library compounds were measured for their ability to inhibit the reporter gene activity. Compounds were screened in a titration series in 1536-well format. The fluorescence intensity (405 nm excitation, 460/530 nm emission) was measured using an EnVision plate reader. Data was normalized relative to 1-alpha,25-Dihydroxy vitaminD3 control (50 nM, 100%) and DMSO only wells (basal, 0%). Concentration-response titration points for each compound were fitted to the Hill equation yielding concentrations of half-maximal inhibition (IC50) and maximal response (efficacy) values.
qHTS protocol for VDR beta-lactamase assay in antagonist mode
[Step] [Parameter] [Value] [Description]
1. Reagent; 5 uL; 2000 cells/well
2. Incubation; 37 C for 5 hrs
4. Controls (DMSO); 23 nL,
5. Agonist (Stimulator); 1uL; 1-alpha,25-Dihydroxy vitaminD3 at 50 nM and 3 nM final concentrations
6. Incubation; 37 C for 16 hrs
7. Detection reagent; 1 uL of CCF4-dye
8. Incubation; RT for 2 hrs
9. Detection; Fluorescence; Envision plate reader
% is scaled to controls: 0 for no effect and ±100 for the full control effect.

Sequence of Vitamin D3 receptor (Homo sapiens) (P11473 whole entry, looked up): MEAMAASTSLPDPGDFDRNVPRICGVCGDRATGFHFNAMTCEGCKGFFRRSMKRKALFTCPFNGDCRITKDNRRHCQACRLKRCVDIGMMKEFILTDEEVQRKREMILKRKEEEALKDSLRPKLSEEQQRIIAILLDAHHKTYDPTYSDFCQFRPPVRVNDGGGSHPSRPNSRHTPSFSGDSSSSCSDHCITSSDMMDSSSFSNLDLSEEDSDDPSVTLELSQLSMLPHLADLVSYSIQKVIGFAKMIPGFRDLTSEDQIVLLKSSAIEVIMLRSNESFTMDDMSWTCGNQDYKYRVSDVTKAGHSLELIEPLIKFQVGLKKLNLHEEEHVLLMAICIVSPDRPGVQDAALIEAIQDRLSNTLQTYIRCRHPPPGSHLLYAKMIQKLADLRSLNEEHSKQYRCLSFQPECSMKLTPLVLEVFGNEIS

SMILES	activity change, negative = inhibition [%]	outcome
[Cl][In]([Cl])[Cl]	10.8	
CN(C)CCC=C1c2ccccc2CCc2ccccc21		inactive
CN(C)CCOC(C)(c1ccccc1)c1ccccn1 (stereo not drawn)	0.966	
NC(=O)N/N=C/c1ccc([N+](=O)[O-])o1		inactive
CC12CCC(CC1)C(C)(C)O2	-3.17	
O=S(=O)(O)NC1CCCCC1	-0.686	
Cc1cc(CC(=O)O)n(C)c1C(=O)c1ccc(Cl)cc1	5.88	
CCCCOC(=O)c1ccc(O)cc1		inactive
CC(O)COc1ccccc1 (stereo not drawn)	4.43	
CNC(=O)Oc1ccc2c(c1)[C@]1(C)CCN(C)[C@@H]1N2C	-1.43	
Cc1cccc(Nc2cc(Cl)nc(SCC(=O)O)n2)c1C	1.42	
CC1=C(/C=C/C(C)=C/C=C/C(C)=C/C(=O)O)C(C)(C)CCC1	-7.16	
Nc1ccc(S(=O)(=O)Nc2nccs2)cc1	6.05	
CCCCC(CC)COC(=O)c1ccccc1O (stereo not drawn)	5.66	
NCCNCCNCCNCCN	-12.1	
CC1(C)[C@@H]2CC[C@@]1(C)C(=O)C2	2.56	
CN(C)CCCN1c2ccccc2Sc2ccc(Cl)cc21	0.0461	
NC(=O)c1ncn([C@@H]2O[C@H](CO)[C@@H](O)[C@H]2O)n1	-16.5	
COc1ccccc1O		inactive
Oc1cccc(O)c1	0.378	
NCCNCCNCCN	3.57	
CC(O)CN(CCN(CC(C)O)CC(C)O)CC(C)O (stereo not drawn)	3.97	
CCCCCCCCCCCCOS(=O)(=O)O		inactive

Reference: PubChem BioAssay (NCATS)
